Measured values published in PubChem BioAssay AID1434 (Sanford-Burnham Center for Chemical Genomics, 2008).
About 1,600 (0.73%) of roughly 220,000 compounds were called active.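 Rule for the calls: active = mean inhibition across duplicate retests at 20 µM reaching about 50% (limit read from the data); inactive = the rest, inconclusive results apart.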 Shown is part of a subset that was picked to be rich in actives.

Molecular target: Runt-related transcription factor 1 (Homo sapiens) + Core-binding factor subunit beta (Homo sapiens) (UniProt Q01196+Q13951)
Assay: inhibitors of RUNX1 Runt–CBFb-SMMHC binding, primary screen, biochemical, FRET, Cerulean-Runt, Venus-CBFb-SMMHC, uHTS (AID 1434);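 note: 0% = DMSO wells and 100% = wells with excess untagged CBFb-SMMHC; inhibitors lower the FRET ratio by blocking Runt binding to CBFb-SMMHC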
Conditions: Cerulean-Runt/Venus-CBFb-SMMHC FRET ratio 530/480, 1 h, at 20 µM, stronger effect = higher value

Chain of Runt-related transcription factor 1 (Homo sapiens) + Core-binding factor subunit beta (Homo sapiens) (Q01196 whole entry, looked up): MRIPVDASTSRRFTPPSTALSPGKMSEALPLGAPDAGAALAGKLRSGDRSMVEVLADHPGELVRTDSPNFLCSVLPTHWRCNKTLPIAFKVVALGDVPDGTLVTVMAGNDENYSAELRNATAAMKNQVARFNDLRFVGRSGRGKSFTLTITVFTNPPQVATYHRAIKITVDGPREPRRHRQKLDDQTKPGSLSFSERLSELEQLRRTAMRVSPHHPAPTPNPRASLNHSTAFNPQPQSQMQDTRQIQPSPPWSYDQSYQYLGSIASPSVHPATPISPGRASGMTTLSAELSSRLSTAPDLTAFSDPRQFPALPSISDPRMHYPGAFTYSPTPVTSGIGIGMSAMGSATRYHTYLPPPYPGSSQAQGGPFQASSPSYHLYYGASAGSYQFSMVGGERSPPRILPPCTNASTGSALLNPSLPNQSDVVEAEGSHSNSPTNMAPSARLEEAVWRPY
Chain of Runt-related transcription factor 1 (Homo sapiens) + Core-binding factor subunit beta (Homo sapiens) (Q13951 whole entry, looked up): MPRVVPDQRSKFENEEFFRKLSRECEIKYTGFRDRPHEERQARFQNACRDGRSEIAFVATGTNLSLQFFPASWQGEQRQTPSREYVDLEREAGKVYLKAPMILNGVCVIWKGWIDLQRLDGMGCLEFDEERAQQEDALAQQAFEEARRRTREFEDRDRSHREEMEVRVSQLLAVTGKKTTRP

Row | Compound | inhibition | inhibition (retest duplicate average) [%]
1 | Cc1cc(NC(C)C)n2c(nc3ccccc32)c1C#N | 31% (inactive) | –
2 | O=c1[nH]c2ccccc2n2c(-c3ccccc3)nnc12 | 67.5% (active) | 61.3
3 | CCCN1CC=C2C(C#N)=C(N)C(C#N)(C#N)C(c3cc(OC)ccc3OC)C2C1 (stereo not given) | 88.4% (active) | 77.5
4 | CCCC(=O)Nc1nnc(-c2ccccc2)o1 | 0.5% (inactive) | –
5 | O=C(NCCN1CCOCC1)c1ccc2c(c1)ncn2C1CCCC1 | 0.2% (inactive) | –
6 | CC(=O)c1cc(C#N)c(N2CCCCC2)nc1C | -1.4% (inactive) | –
7 | Nc1cccc(-c2cc(-c3ccccc3)nc(-c3cccc(N)c3)n2)c1 | 1.4% (inactive) | –
8 | COc1ccc(C2/C=C\CN(CC(C)C)CC(=O)N2Cc2ccc(F)cc2)cc1 (stereo not given) | 0.3% (inactive) | –
9 | CCOC(=O)NNc1cc(C(F)(F)F)ccn1 | -0.5% (inactive) | –
10 | COc1ccccc1-c1c(C#N)c(N)nc2c1CCC2 | 61.7% (active) | 60.2
11 | Nc1c(C(=O)c2cccs2)sc2nsc(SCCN3CCCCC3)c12 | -179% (inactive) | –
12 | CCN(CC)C(=O)c1sc2nc(-c3ccccc3)ccc2c1N | 15.5% (inactive) | –
13 | CC(C)Cn1c(N)c(C(=O)NCc2cccs2)c2nc3ccccc3nc21 | 72.8% (active) | 89.8
14 | Cc1cccn2c(=O)c3cc(C(=O)N4COCC4(C)C)n(C)c3nc12 | 1.5% (inactive) | –
15 | COc1cc(COCC(O)CN2CCN(Cc3ccc4c(c3)OCO4)CC2)cc(OC)c1OC (stereo not given) | 1.8% (inactive) | –
16 | CC(C)(C)c1ccc(C(=O)NCC(=O)OCN2C(=O)c3ccccc3C2=O)cc1 | 4.7% (inactive) | –
17 | CC(=O)Cc1nsc(NC(=O)c2ccc(Cl)cc2Cl)n1 | -0.9% (inactive) | –
18 | NC(=O)C1(C(N)=O)OC1c1ccc(Cl)cc1Cl (stereo not given) | 1% (inactive) | –
19 | O=c1c2c(nc3cc(-c4cccc(Cl)c4)[nH]n13)CCCC2 | -1.8% (inactive) | –
20 | N#Cc1cnn2cc(CCN3CCOCC3)c(-c3ccc(F)cc3)nc12 | -1.8% (inactive) | –
21 | O=c1oc2c(CN3CCCCC3)c(O)ccc2c2c1CCCCC2 | 93.5% (active) | 148
22 | CCCC(=O)N1c2ccccc2NC2=C(C(=O)CCC2)C1c1ccc(F)cc1 (stereo not given) | -4.3% (inactive) | –
23 | CCN(CC)CCC(c1cc(OC)c(OC)c(OC)c1)c1c(OC)cc(OC)c2c(-c3ccccc3)cc(=O)oc12 (stereo not given) | 1.1% (inactive) | –
24 | Cn1c(CO)cnc1SCc1ccccc1 | 3.5% (inactive) | –
25 | CC(C)n1c(-c2cccs2)nc2ccccc21 | 1.6% (inactive) | –
26 | Cc1nc2c(c(=O)n1Cc1ccco1)c1nc3ccccc3nc1n2Cc1ccccc1 | 51.6% (active) | 50.7
27 | Cc1ccc(S(=O)(=O)Nc2ccc3ncccc3c2)cc1 | -1.3% (inactive) | –
28 | O=C(Oc1cccnc1)c1cc2ccccc2oc1=O | -10.2% (inactive) | –
29 | CC(C)Oc1c(Br)cc(Br)cc1/C=N/NC(N)=S | -0.8% (inactive) | –
